# Screening data (PubChem)
# Compounds with a hit are over-represented: about 1.4% of the library has one in this group of screens.
# LYPLA1 inh: LYPLA1 inhibitors, primary screen, counter-screen for PME1 inhibitor project, biochemical, fluorescence polarization, FP-Rh probe ABPP | Acyl-protein thioesterase 1 (Homo sapiens), O75608 | recombinant LYPLA1 | inhibition, % at 5.9 µM | 320,000 tested, 0.16% active | AID 2174, 2009;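 active means inhibition above the mean of all tested compounds plus 3 SD, set per campaign, cut at about 14% in these data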;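 further: inhibitors block serine hydrolase probe labeling of LYPLA1 so polarization falls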
# Target sequence (O75608 whole entry, looked up): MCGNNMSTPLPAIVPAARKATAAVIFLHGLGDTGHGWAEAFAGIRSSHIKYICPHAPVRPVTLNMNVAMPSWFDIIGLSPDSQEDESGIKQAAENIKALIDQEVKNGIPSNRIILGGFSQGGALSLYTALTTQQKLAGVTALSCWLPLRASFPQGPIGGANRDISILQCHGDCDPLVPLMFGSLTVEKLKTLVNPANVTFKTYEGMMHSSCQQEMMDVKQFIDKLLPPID
# ZTA DNA inh: counter-screen for EBNA-1 inhibitors: inhibitors of Epstein-Barr virus ZTA | P03206 | ZTA-DNA binding, fluorescence polarization | inhibition, % at 11 µM | 320,000 tested, 0.15% active; in the data active means inhibition above about 33%
# Target sequence (P03206 whole entry, looked up): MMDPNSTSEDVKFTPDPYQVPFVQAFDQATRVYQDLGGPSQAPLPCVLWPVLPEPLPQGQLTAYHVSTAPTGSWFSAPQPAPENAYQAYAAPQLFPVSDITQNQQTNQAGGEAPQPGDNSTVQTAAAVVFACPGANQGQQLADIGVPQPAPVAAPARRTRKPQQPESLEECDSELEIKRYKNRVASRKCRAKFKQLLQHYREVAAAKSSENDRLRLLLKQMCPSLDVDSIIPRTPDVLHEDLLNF
# EBNA-1 inhibitor: EBNA-1 DNA-binding inhibitors, primary screen, biochemical, fluorescence polarization; inhibition, % at 14.8 µM; 300,000 tested, 0.34% active; in the data active means inhibition above about 28%
# LYPLA2 counter: LYPLA2 inhibitors, primary screen, counter-screen for PME1 inhibitor project, biochemical, fluorescence polarization, FP-Rh probe ABPP; recombinant LYPLA2; 320,000 tested, 0.38% active; inhibition, % at 5.9 µM; Acyl-protein thioesterase 2 (Homo sapiens), O95372; AID 2177, 2009;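 active means inhibition above the screen-wide mean plus 3 SD, limit set per campaign, cut at about 26% in these data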
# LANA-H2A inh: blockers of LANA interaction with H2A/H2B – biochemical, FP readout, HTS, primary screen; Protein LANA1 (Human herpesvirus 8 type P (isolate GK18)), Q9QR71; cell-free LANA-H2A/H2B peptide, fluorescence polarization; inhibition, % (test concentration not listed); 320,000 tested, 0.6% active; AID 2629, 2010; in the data active means inhibition mostly above about 10%, no sharp cut-off; inactive means mostly below about 6.7%
# EBNA-1 confirm: EBNA-1 DNA-binding inhibitors, retest, confirmation, biochemical, fluorescence polarization, triplicate; shares compounds with EBNA-1 inhibitor; Recombinant EBNA-1 DBD, Cy5-DNA fluorescence polarization; inhibition, % at 14.8 µM; 830 tested, 35% active; AID 2292, 2010;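 active means mean inhibition across replicates above a set limit taken from the earlier primary screen, cut at about 28% in these data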
# ZTA DNA inh trip: EBV Zta DNA binding inhibitors, counter-screen for EBNA-1 inhibitor project, biochemical, fluorescence polarization, triplicate | shares compounds with EBNA-1 inhibitor | Zta-ZRE DNA binding, Cy5 fluorescence polarization | inhibition, % at 11.1 µM | 830 tested, under 10 active | AID 2328, 2010;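 active means mean inhibition over triplicates above a set limit taken from the primary EBNA-1 screen, cut at about 37% in these data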;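 further: purified full length Zta protein with Cy5 labeled ZRE DNA probe; inhibitors lower polarization by freeing the labeled DNA probe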
# Hits are given with their value; - = inactive; . = not tested or not shown.
SMILES,LYPLA1 inh,ZTA DNA inh,EBNA-1 inhibitor,LYPLA2 counter,LANA-H2A inh,EBNA-1 confirm,ZTA DNA inh trip
NS(=O)(=O)c1ccc(CCNC(=O)C2CCC(CNS(=O)(=O)c3ccc(Br)s3)CC2)cc1 (stereo unspecified),-,-,59.5,-,-,-,-
CS(=O)(=O)NNC(=O)c1csc(Cc2c(Cl)sc3ccc(Cl)cc23)n1,-,-,39.9,-,-,41.5,-
Cc1cc(C)n(CCCNC(=O)C2CC(=O)N(Cc3ccccc3)C2)n1 (stereo unspecified),-,-,-,-,-,.,.
CC(C)[C@H](NC(=O)C1CC(=O)N(c2ccc(F)cc2)C1)C(=O)N1CCCCC1 (stereo partly specified),-,-,-,-,-,.,.
CCS(=O)(=O)N1CCN(S(=O)(=O)c2ccc(S(=O)(=O)NC3CC3)cc2)CC1,-,-,47.8,-,-,43.6,-
COc1ccc(Cc2c(Cl)ncnc2Cl)cc1,-,-,32.9,-,-,-,-
Cc1ccc(-c2csc3ncnc(SCC(=O)Nc4nnc(C)s4)c23)cc1,-,-,38.5,-,-,-,-
Nc1nc(C2CC(=O)OC23CCCCC3)cs1 (stereo unspecified),-,-,-,-,-,.,.
CCNC(=O)CC1C(=O)N(CC)C(=S)N1NC(=O)c1ccccc1 (stereo unspecified),-,-,-,-,-,.,.
CCCCC(=O)Nc1cccc(NC(=O)c2cccnc2Cl)c1,-,-,-,-,-,.,.
Cc1cc(C)cc(OCC(=O)OCCN2C(=O)c3ccccc3C2=O)c1,-,-,-,-,-,.,.
COC(=O)C(=N/Nc1ccccc1C(=O)OC)/C(C)=N/O,-,-,57.1,-,-,42.4,-
CC(=O)C(Cc1ccccc1)NC(=O)COC(=O)c1ccc(-n2cnnn2)cc1 (stereo unspecified),.,.,.,.,-,.,.
O=c1c(C(c2ccccc2)c2c(O)sc3ccccc3c2=O)c(O)sc2ccccc12,-,-,59.6,-,11.1,37.9,39.3
CCN(CC)S(=O)(=O)c1cc(NC(=O)C(C)OC(=O)c2[nH]c(C)c(C(C)=O)c2C)ccc1C (stereo unspecified),-,-,-,-,-,.,.
Cc1ccc(OCCn2cnc3c2c(=O)n(C)c(=O)n3C)cc1,-,-,-,-,-,.,.
O=C(CSc1nnc(SCc2ccc(Cl)cc2)s1)N/N=C/c1c(Cl)cccc1Cl,-,-,35,-,-,-,-
O=C(NCCCCCCNC(=O)c1ccc(Br)s1)c1ccc(Br)s1,-,-,53,-,-,-,-
CC(OCc1ccccc1)C(NC(=O)OC(C)(C)C)C(=O)NCC1CCCO1 (stereo unspecified),-,-,46.1,-,-,-,-
CCOC(=O)N1CCN(C(=O)c2cc(COc3cccc(C(F)(F)F)c3)on2)CC1,-,-,-,-,-,.,.
O=C(Oc1cccc([N+](=O)[O-])c1)N1CCCCC1,-,-,-,-,-,.,.
COc1cccc(/C=N/NC(=O)C(=O)Nc2ccccc2OC(F)(F)C(F)F)c1,-,-,30,-,-,-,-
COc1ccc(C(NC(=O)/C=C\c2ccco2)c2ccc(OC)c(OC)c2)cc1 (stereo unspecified),-,-,39.3,-,-,-,-
CC1CCN(S(=O)(=O)c2ccc(-c3nnc(SCc4cccnc4)o3)cc2)CC1,-,-,44.3,-,-,-,-
Cc1ccc(S(=O)(=O)N(CC(=O)N/N=C\c2cccs2)c2cccc3cccnc23)cc1,-,-,32.5,-,-,28.3,-
SMILES,LYPLA1 inh,ZTA DNA inh,EBNA-1 inhibitor,LYPLA2 counter,LANA-H2A inh,EBNA-1 confirm,ZTA DNA inh trip
CN1/C(=C\C(=O)COC(=O)c2ccco2)C(C)(C)c2ccccc21,-,-,-,-,-,.,.
CC(C)Cc1nc2sc3c(=O)n(N)cnc3c2c2c1COC(C)(C)C2,-,-,-,-,-,.,.
CCc1cccc(C)c1NC(=S)N(CCOC)C(C)c1ccco1 (stereo unspecified),-,-,-,-,-,.,.
COC(=O)c1ccc2c(=O)n(CCCCCC(=O)NCc3ccc4c(c3)OCO4)c(=O)[nH]c2c1,-,-,62.6,-,-,-,-
O=C(COC(=O)c1ccc(OC(F)F)cc1)NCCC1=CCCCC1,-,-,.,-,-,.,.
Cc1cccc(C)c1NC(=O)C(NC(=O)CN1C(=O)c2ccccc2C1=O)c1ccccc1 (stereo unspecified),-,-,29,-,-,-,-
COc1ccc(/C=N/n2cnc3c([nH]c4ccccc43)c2=O)cc1CO,-,-,28.9,-,-,-,-
Cc1sc2nc(SCC(=O)NCc3ccco3)n(CCc3ccccc3)c(=O)c2c1C,-,-,30.2,-,-,-,-
COc1cccc(-n2nnc3c(=O)n(Cc4ccc(C)cc4)cnc32)c1,-,-,-,-,-,.,.
O=C(CSc1n[nH]c(=O)[nH]c1=O)NC1CC1,-,-,59,-,-,-,-
CCOCC(=O)Nc1ccc([N+](=O)[O-])cc1OC,-,-,-,-,-,.,.
Nc1cc(=O)[nH]c(N)n1,-,-,-,-,-,.,.
O=C(Nc1ccc(Oc2ccccc2)cc1)C1CCN(c2ncccn2)CC1,-,-,39.3,-,-,-,-
CC(=O)c1cccc(N(C(=O)c2ccco2)C(C(=O)NC2CCCC2)c2ccccc2F)c1 (stereo unspecified),-,-,-,-,-,.,.
O=C(CCCCCn1c(=S)[nH]c2ccccc2c1=O)NCc1ccc2c(c1)OCO2,-,-,32.4,-,-,-,-
COc1cccc(-n2nnc3c(=O)n(Cc4ccc(Br)cc4)cnc32)c1,-,-,35.3,-,-,-,-
COc1ccc(N/C=C/C(=O)c2ccc(OC)c(OC)c2)cc1,-,-,-,-,-,.,.
CC1CCCC(NC(=O)Cn2cc([N+](=O)[O-])ccc2=O)C1C (stereo unspecified),-,-,.,-,-,.,.
Cc1ccnc(NC(=O)CCC(=O)N(CC(=O)NCc2ccc(F)cc2)Cc2ccccc2)c1,-,-,-,-,-,.,.
Cc1ccc(C(=O)NCCNc2ccc([N+](=O)[O-])cc2C(F)(F)F)cc1,-,-,-,-,-,.,.
CC(=O)Nc1ccc(NC(=O)c2ccc(N(C)S(=O)(=O)c3ccc(C)cc3)cc2)cc1,-,-,-,-,-,.,.
CCCNC(=O)c1ccc2c(=O)c(O)c(-c3ccc(OC)cc3)[nH]c2c1,-,-,32.5,-,-,-,-
